Assay results: PubChem BioAssay
Calls of active or inactive are those of the source.

Legend:
[1] = binders of probe aFSTL3 on microarray, primary screen, stem cell growth factor project, biochemical, small-molecule microarray, fluorescence 635/667 (AID 1064); conditions: higher = more signal;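 further: measures binding of the biotinylated anti-FSTL3 antibody to printed compounds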
[2] = binders from COS7 lysate, DM2A8 probe, primary screen, torsin A project, cell lysate, small-molecule microarray, fluorescence 635/667 (AID 1065); conditions: higher = more signal, COS7 lysate expressing mutant human TOR1A
[3] = binders of probe aFGF2 on microarray, primary screen, stem cell growth factor project, biochemical, small-molecule microarray, fluorescence 635/667 (AID 1067); conditions: higher = more signal;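 further: measures binding of biotinylated aFGF2 protein to printed compounds on slides; z-score merges feature fluorescence and signal-to-noise across triplicate slides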
[4] = binders of probe aFGF10 on microarray, primary screen, stem cell growth factor project, biochemical, small-molecule microarray, fluorescence 635/667 (AID 1071); conditions: higher = more signal;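 further: score merges 667 nm spot intensity and signal to noise from triplicate slides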
[5] = molecular target: Neurogenic locus notch homolog protein 2 (Homo sapiens) (UniProt Q04721); experiment: Notch2 binders on small-molecule microarrays, primary screen, biochemical, small-molecule microarray, 635 nm fluorescence, stem cell growth factors (AID 1073); conditions: Notch2 binding, higher = more signal
Neurogenic locus notch homolog protein 2 (Homo sapiens), sequence (Q04721 whole entry, looked up, canonical isoform): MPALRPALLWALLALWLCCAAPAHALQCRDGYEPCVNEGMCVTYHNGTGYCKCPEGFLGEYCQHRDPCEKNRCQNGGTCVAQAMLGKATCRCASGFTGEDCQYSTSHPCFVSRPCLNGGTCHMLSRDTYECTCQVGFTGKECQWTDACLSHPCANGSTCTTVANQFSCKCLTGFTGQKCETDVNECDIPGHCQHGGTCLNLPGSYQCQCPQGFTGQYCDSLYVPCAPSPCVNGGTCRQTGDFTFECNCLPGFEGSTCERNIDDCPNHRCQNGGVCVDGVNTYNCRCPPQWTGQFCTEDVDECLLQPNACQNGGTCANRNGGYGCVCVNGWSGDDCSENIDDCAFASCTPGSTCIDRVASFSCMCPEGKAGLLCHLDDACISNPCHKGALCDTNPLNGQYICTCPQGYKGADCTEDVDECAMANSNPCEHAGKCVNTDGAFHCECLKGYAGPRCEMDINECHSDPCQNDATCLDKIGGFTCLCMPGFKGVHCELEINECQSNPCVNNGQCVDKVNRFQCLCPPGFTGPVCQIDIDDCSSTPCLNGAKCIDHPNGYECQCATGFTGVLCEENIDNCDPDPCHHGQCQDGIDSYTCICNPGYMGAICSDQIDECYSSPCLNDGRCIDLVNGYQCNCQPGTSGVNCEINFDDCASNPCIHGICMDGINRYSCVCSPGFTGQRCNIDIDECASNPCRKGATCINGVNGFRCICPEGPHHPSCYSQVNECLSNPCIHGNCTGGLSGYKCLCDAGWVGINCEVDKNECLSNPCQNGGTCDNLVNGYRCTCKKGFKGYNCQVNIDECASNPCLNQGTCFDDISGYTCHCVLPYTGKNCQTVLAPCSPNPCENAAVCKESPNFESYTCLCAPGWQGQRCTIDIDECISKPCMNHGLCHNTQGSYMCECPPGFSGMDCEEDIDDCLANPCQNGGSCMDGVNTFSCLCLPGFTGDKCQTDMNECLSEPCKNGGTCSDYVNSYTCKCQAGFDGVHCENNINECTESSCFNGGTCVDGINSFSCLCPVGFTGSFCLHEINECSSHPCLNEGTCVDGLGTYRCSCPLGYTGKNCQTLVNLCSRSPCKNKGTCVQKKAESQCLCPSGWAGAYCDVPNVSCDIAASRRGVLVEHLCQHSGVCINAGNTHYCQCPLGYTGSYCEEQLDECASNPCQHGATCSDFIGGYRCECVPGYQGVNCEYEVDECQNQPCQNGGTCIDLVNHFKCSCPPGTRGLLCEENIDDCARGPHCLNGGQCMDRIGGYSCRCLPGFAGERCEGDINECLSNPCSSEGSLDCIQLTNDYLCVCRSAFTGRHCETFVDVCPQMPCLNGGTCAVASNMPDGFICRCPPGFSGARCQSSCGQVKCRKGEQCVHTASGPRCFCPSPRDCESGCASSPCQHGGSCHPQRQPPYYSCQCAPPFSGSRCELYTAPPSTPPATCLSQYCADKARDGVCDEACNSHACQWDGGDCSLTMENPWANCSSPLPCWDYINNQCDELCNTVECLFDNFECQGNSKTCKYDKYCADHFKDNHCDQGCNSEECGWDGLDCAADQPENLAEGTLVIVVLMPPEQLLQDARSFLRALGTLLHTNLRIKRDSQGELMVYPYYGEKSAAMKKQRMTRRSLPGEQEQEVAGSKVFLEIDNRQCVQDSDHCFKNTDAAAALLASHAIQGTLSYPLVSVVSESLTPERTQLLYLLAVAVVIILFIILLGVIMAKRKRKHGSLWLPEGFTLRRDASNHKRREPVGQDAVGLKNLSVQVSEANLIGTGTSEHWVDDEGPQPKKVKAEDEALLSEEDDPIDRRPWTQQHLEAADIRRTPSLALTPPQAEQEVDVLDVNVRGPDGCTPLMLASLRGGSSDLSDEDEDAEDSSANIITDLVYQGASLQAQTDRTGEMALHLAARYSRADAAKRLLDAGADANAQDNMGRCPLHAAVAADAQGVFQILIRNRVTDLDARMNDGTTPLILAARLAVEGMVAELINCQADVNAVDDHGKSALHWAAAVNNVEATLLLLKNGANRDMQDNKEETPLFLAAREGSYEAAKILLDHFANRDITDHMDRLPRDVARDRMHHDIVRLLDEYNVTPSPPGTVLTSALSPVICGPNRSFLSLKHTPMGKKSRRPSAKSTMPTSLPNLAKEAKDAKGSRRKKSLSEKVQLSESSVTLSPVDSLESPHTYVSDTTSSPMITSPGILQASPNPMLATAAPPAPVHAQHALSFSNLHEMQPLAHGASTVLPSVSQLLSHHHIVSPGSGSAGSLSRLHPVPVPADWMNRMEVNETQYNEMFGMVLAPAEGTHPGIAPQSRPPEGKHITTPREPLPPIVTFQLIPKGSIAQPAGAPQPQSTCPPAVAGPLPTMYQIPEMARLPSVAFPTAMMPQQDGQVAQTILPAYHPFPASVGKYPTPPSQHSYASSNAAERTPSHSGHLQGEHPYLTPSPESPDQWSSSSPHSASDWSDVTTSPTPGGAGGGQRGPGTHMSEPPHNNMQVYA

[6] = molecular target: Pro-neuregulin-1, membrane-bound isoform (Homo sapiens) (UniProt Q02297); experiment: NRG1 binders on small-molecule microarrays, primary screen, psychiatric disease protein project, biochemical, small-molecule microarray, fluorescence 635/667 (AID 1075); conditions: NRG1 binding, 635 nm fluorescence, higher = more signal;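 further: score combines 667 nm spot fluorescence with signal to noise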
[7] = test system: Neuregulin-1 EGF-like domain; experiment: binders of neuregulin-1 EGF-like domain, primary screen, biochemical, small-molecule microarray, 635 nm fluorescence (AID 1081); conditions: small-molecule microarray binding, higher = more signal;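 further: binding of the protein to compounds printed on small-molecule microarray slides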
[8] = FRG1 promoter luciferase signal modulators, primary screen, FRG1 inhibition for FSHD, cell-based, C2C12 myotubes, firefly/Renilla luciferase, luminescence (AID 1084); conditions: higher = more signal, called active from +8 up or from −8 down
[9] = binders of probe aFST on microarray, primary screen, stem cell growth factor project, biochemical, small-molecule microarray, fluorescence 635/667 (AID 1086); conditions: higher = more signal;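 further: score merges 667 nm fluorescence with signal-to-noise of each printed compound spot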
[10] = binders of probe aHhip on microarray, primary screen, stem cell growth factor project, biochemical, small-molecule microarray, fluorescence 635/667 (AID 1087); conditions: higher = more signal;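 further: score merges spot fluorescence at 667nm with spot signal to noise ratio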
[11] = test system: PRMT1 (protein arginine N-methyltransferase 1); experiment: PRMT1 binders on small-molecule microarrays, primary screen, biochemical, small-molecule microarray, 635 nm fluorescence (AID 1088); conditions: small-molecule microarray binding, higher = more signal;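 further: binding of Prmt1 protein to compounds spotted on small-molecule microarray slides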
[12] = yeast growth modulation, basal conditions, primary screen, YJM789 clinical isolate, OD600, 24 h (AID 1089);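 further: growth of clinical yeast isolate S. cerevisiae YJM 789 seeded 1000 cells per well; test concentration not given here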; conditions: S. cerevisiae YJM789 growth, higher = more signal, called active from +8 up or from −8 down
[13] = fission yeast growth modulation, primary screen, strain 972, OD600, 24 h, no modulator (AID 1090);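 further: basal condition with compound alone and no growth modifier present; test concentration not given here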; conditions: S. pombe 972 growth, higher = more signal, called active from +8 up or from −8 down
[14] = S. cerevisiae growth modulation with rapamycin, primary screen, strain BY4716, OD600, 96 h (AID 1091); conditions: higher = more signal, called active from +8 up or from −8 down; further: test concentration not given here
[15] = molecular target: Torsin-1A-interacting protein 2 (Homo sapiens) (UniProt Q8NFQ8); experiment: LULL1 binders on small-molecule microarray, primary screen, cell lysate, human LULL1 lysate, 635/667 nm fluorescence (AID 1092); conditions: hLULL1 lysate binding, 635 nm fluorescence, higher = more signal;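 further: probe is lysate of COS7 cells overexpressing human LULL1; score merges per-feature 667 nm fluorescence with signal-to-noise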
[16] = E. coli growth modulation, two-sided OD650, primary screen, E. coli filamentation project, strain DRC41, 24 h (AID 1093); conditions: OD650, 24 h, higher = more signal, called active from +8 up or from −8 down;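 further: MC1000 strain lacking acrAB efflux and sulA so SOS filamentation is blocked; test concentration not given here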
[17] = small-molecule microarray binders of probe aLefty2, primary screen, biochemical, biotinylated probe, 635/667 nm fluorescence (AID 1094); conditions: higher = more signal;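 further: score merges spot fluorescence near 667 nm with spot signal-to-noise ratio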
[18] = test system: Noggin (protein binding on small-molecule microarray); experiment: Noggin binders on small-molecule microarray, primary screen, biochemical, 635/667 nm fluorescence (AID 1095); conditions: 635 nm fluorescence, higher = more signal;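 further: score merges 667 nm feature fluorescence with signal to noise over triplicate slides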
[19] = molecular target: Neurogenic locus notch homolog protein 3 (Homo sapiens) (UniProt Q9UM47); experiment: NOTCH3 binders on small-molecule microarray, primary screen, biochemical, 635/667 nm fluorescence (AID 1096); conditions: NOTCH3 binding, 635 nm fluorescence, higher = more signal
Neurogenic locus notch homolog protein 3 (Homo sapiens), sequence (Q9UM47 whole entry, looked up): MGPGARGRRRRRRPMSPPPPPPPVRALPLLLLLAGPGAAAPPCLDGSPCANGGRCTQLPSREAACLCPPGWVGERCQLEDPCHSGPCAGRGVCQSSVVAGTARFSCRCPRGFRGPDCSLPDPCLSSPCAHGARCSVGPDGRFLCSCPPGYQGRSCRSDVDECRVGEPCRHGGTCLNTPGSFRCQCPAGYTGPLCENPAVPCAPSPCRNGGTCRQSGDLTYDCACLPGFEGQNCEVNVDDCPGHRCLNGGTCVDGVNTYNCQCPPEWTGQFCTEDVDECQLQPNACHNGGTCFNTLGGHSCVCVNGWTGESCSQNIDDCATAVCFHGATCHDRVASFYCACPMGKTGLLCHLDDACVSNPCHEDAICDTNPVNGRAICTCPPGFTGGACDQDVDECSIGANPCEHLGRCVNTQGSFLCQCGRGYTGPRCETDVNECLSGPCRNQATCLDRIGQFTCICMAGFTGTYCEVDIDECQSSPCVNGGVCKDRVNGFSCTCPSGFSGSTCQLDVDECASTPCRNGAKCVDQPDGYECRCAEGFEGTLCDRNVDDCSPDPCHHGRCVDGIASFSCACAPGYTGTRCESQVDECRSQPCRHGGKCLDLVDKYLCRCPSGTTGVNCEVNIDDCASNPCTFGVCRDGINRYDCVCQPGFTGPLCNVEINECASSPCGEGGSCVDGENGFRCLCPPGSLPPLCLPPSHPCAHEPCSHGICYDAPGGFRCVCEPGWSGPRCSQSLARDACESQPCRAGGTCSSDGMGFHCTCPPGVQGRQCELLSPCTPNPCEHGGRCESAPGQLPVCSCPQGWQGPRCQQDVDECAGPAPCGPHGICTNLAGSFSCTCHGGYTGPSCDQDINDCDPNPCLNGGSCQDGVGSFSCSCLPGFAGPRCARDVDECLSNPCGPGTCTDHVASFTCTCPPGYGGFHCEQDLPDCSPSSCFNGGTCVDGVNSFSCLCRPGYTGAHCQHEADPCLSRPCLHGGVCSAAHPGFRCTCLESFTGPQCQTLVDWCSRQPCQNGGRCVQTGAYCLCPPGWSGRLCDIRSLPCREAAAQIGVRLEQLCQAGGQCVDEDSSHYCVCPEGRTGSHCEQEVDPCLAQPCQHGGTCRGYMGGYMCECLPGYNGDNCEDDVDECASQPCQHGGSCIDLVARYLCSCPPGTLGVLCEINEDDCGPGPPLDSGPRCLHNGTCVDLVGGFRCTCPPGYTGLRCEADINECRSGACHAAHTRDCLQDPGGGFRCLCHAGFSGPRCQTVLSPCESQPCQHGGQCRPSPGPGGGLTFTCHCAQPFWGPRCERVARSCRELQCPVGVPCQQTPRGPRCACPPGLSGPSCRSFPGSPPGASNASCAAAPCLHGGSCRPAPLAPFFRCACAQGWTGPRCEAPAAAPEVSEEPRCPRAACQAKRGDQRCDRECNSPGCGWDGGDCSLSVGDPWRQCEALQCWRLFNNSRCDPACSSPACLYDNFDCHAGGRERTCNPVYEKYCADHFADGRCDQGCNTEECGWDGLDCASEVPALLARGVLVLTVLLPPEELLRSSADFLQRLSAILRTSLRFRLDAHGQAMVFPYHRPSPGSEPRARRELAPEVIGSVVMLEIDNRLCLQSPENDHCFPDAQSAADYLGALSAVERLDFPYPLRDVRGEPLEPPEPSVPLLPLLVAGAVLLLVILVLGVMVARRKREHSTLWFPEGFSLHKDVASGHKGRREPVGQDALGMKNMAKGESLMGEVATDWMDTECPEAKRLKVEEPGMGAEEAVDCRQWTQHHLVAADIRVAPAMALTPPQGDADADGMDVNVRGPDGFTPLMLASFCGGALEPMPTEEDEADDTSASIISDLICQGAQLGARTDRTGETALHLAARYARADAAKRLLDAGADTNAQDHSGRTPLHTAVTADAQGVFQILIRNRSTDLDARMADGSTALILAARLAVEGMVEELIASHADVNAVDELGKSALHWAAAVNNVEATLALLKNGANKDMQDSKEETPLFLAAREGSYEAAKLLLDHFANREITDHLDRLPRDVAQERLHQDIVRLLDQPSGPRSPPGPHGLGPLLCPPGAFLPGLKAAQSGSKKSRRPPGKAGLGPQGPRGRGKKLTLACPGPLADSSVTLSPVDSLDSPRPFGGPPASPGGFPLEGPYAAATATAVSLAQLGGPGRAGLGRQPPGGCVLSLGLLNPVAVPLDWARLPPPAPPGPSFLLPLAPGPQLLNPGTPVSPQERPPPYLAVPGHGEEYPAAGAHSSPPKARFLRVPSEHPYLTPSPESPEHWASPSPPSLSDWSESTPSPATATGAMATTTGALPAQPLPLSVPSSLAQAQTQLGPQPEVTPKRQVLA

[20] = small-molecule microarray binders of probe aEGFR, primary screen, biochemical, biotinylated probe, 635/667 nm fluorescence (AID 1097); conditions: higher = more signal;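 further: probe is a biotinylated anti-EGFR antibody binding compounds printed on slides; score combines fluorescence near 667 nm and signal to noise of each spot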

Structure (SMILES) | composite z-score [1] | composite z-score [2] | composite z-score [3] | composite z-score [4] | composite z-score [5] | composite z-score [6] | composite z-score [7] | z-score [8] | composite z-score [9] | composite z-score [10] | composite z-score [11] | z-score [12] | z-score [13] | z-score [14] | composite z-score [15] | z-score [16] | composite z-score [17] | composite z-score [18] | composite z-score [19] | composite z-score [20]
COC(=O)C[C@H]1O[C@]2(C(=O)N(C)c3ccccc32)[C@@H](C)[C@@H]1[Si](C)(C)F | -0.54 | 0.109 | -0.131 | 0.626 | 0.423 | -0.133 | 0.346 | -1.35 (inactive) | -0.0253 | 0.141 | 1.54 | -2.06 (inactive) | -1.29 (inactive) | -0.922 (inactive) | 2.24 | 1.64 (inactive) | -0.168 | 1.86 | 0.59 | -0.132
CC(C)N1C(=O)c2ccccc2[C@](C)(C(=O)NCCN2CCOCC2)[C@@H]1c1ccc(CO)cc1 | 0.755 | 0.779 | -0.104 | -1.08 | -0.879 | 1.76 | 0.728 | 0.185 (inactive) | -0.527 | -0.306 | 1.2 | 0.608 (inactive) | 0.516 (inactive) | 0.511 (inactive) | 2.37 | -0.487 (inactive) | 0.0971 | 0.495 | 0.1 | -0.0152
C=C[C@@H](COC(=O)OC(C)(C)C)N(Cc1ccc(OC)cc1)S(=O)(=O)c1ccc(Br)cc1 | -0.492 | 0.544 | -0.0598 | 0.0626 | 0.779 | 0.142 | 0.8 | -2.35 (inactive) | 0.481 | 0.0505 | 0.345 | -0.374 (inactive) | -0.521 (inactive) | -0.555 (inactive) | 0.269 | -0.701 (inactive) | 0.047 | 1.07 | 1.12 | -0.0088
[N-]=[N+]=Nc1ccccc1[C@@H]1OC(c2ccc(OCCCO)cc2)=N[C@]1(CCS(=O)(=O)c1ccccc1)C(N)=O | 0.109 | -0.0445 | 0.29 | 0.829 | 1.58 | 1.63 | 1.23 | 1.14 (inactive) | 2.08 | -0.213 | 1.55 | 0.193 (inactive) | -1.36 (inactive) | 0.199 (inactive) | 3.64 | 0.743 (inactive) | 0.588 | 0.561 | 0.91 | 0.122
OCCCC1=CC(c2cccs2)N(Cc2cc3c(cc2Br)OCO3)CC1 (stereo not given) | 0.235 | 0.457 | -0.124 | -0.0316 | -0.242 | 0.775 | 1.04 | -1.86 (inactive) | -0.0026 | -0.206 | 0.591 | -0.678 (inactive) | -1.05 (inactive) | -0.274 (inactive) | 1.17 | -0.414 (inactive) | 0 | 0.915 | 0.208 | -0.0304
CCc1cccc(NC(=O)O[C@H]2[C@H](OC(=O)Nc3ccccc3-c3ccccc3)[C@@H](OC(=O)Nc3ccccc3-c3ccccc3)[C@@H](OC)O[C@@H]2CO)c1 | -0.283 | 0.79 | 0.14 | 0.806 | 1.6 | 1.88 | 1.27 | 1.38 (inactive) | 1.32 | -0.104 | 1.53 | 0.182 (inactive) | 1.42 (inactive) | -2.51 (inactive) | 3.43 | -1.31 (inactive) | 0.126 | 0.666 | 1.07 | 0.0506
CC1CC/C=C\[C@H]2OC34C=CCN(Cc5ccccc5)C(=O)[C@H]3N(CCCO)C(=O)[C@@H]4C2C(=O)O1 (stereo not given in full) | 0.291 | 0.141 | -0.118 | -0.365 | -0.557 | 0.909 | 1.48 | 0.242 (inactive) | -0.662 | -0.0645 | 0.398 | -1.7 (inactive) | -1.25 (inactive) | -0.807 (inactive) | 1.97 | 0.56 (inactive) | -0.254 | -1.12 | -0.106 | -0.283
O=C1C2C=CC(C(O)CCc3ccccc3)N(Nc3ccccc3F)C2C(=O)N1c1ccccc1 (stereo not given) | -0.114 | 0.203 | 0.179 | 0.763 | 1.68 | 0.572 | 1.15 | 0.957 (inactive) | 1.16 | -0.191 | 1.49 | -0.566 (inactive) | 0.624 (inactive) | -0.378 (inactive) | 3.28 | -0.0741 (inactive) | 0.183 | 0.279 | 1.08 | 0.0059
CCOC(=O)C[C@H]1[C@H](OC(=O)c2ccc(C(=O)c3ccccc3)cc2)[C@@H](NC(=O)c2ccc3ccccc3c2)c2cc(OCCCO)ccc2N1C(=O)Cc1ccc(OC)cc1 | -0.242 | 0.151 | -0.146 | 0.66 | 0.361 | 0.401 | 0.107 | -0.314 (inactive) | 0.441 | -0.0645 | 0.789 | -0.0229 (inactive) | 0.713 (inactive) | 0.118 (inactive) | 1.43 | 0.458 (inactive) | 0.0633 | 0.0199 | 0.479 | -0.0688
C=CCNC(=O)[C@H]1[C@@H]2C(=O)O[C@@H](c3ccccc3)[C@@H](c3ccccc3)N2[C@@H](c2ccccc2OCCO)[C@]12C(=O)Nc1ccc(C#CCC(C(=O)OC)C(=O)OC)cc12 | 0.0775 | 0.44 | 0.0468 | 0.423 | 1.53 | 1.46 | 1.34 | -0.616 (inactive) | 1.08 | 0.409 | 1.32 | 1.93 (inactive) | 2 (inactive) | 5.92 (inactive) | 3.25 | 0.587 (inactive) | 0.65 | 0.897 | 1.05 | 0.486
CCCC=C(CCC)[C@@H](NC(=O)c1cccs1)c1ccc(C(F)(F)F)cc1 | 0.251 | 0.654 | -0.0515 | 0.383 | 1.43 | 0.393 | 0.729 | 2.26 (inactive) | 1.46 | -0.132 | 1.03 | -0.522 (inactive) | -2.1 (inactive) | -0.851 (inactive) | 0.109 | -0.649 (inactive) | 0.291 | 0.989 | 1.09 | 0.315
Cc1ccc(S[C@]2(C(=O)O)CC(=O)N(C(C)C)[C@@H]2c2ccc(CO)cc2I)cc1 | 1.83 | 1.16 | 0.0477 | -0.0395 | 0.175 | 1.89 | 1.16 | -0.974 (inactive) | 1.33 | -0.148 | 1.55 | -2.31 (inactive) | -2.85 (inactive) | 1.55 (inactive) | 2.21 | 3.25 (inactive) | 0.122 | -0.0137 | 0.271 | 0.0255
